In PubChem BioAssay (NCI):
The panel holds about 79,000 compounds, 15% with a hit somewhere; the sample as a whole holds those more often. No stated cut-off is given here; in the data, active means growth inhibition above about 70%; inactive means the rest.

Key:
[1] = NCI Yeast Anticancer Drug Screen. Data for the rad50 strain (AID 155);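 further: 0% = growth of vehicle-only cultures of the same strain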; conditions: S. cerevisiae rad50 strain growth inhibition, stronger effect = higher value; at 50.0 µM unless noted
How it was run: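 Growth of the mutant yeast was measured after compound exposure and referenced to vehicle-treated cultures.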

[2] = NCI Yeast Anticancer Drug Screen. Data for the mec2-1 strain (AID 157); conditions: S. cerevisiae mec2-1 strain, stronger effect = higher value; at 50.0 µM unless noted
How it was run: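 Yeast mec2-1 mutant treated with compound. Readout: growth inhibition vs vehicle controls.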

[3] = NCI Yeast Anticancer Drug Screen. Data for the sgs1 mgt1 strain (AID 161);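 further: 0% = growth of cultures given vehicle only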; conditions: S. cerevisiae sgs1 mgt1 strain, stronger effect = higher value; at 50.0 µM unless noted
How it was run: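 Read-out: growth inhibition vs vehicle controls. Cells: mutant yeast strain deficient in DNA damage repair.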

[4] = NCI Yeast Anticancer Drug Screen. Data for the cln2 rad14 strain (AID 165);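 further: 0% = growth equal to vehicle treated cultures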; conditions: S. cerevisiae cln2 rad14 strain, stronger effect = higher value; at 50.0 µM unless noted
How it was run: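 cln2 rad14 yeast strain; compound exposure; growth inhibition read vs vehicle controls.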

[5] = NCI Yeast Anticancer Drug Screen. Data for the bub3 strain (AID 167); conditions: S. cerevisiae bub3 mutant strain, stronger effect = higher value; at 50.0 µM unless noted
How it was run: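 Whole-cell yeast assay. The mutant strain was incubated with compounds, and growth inhibition was determined by comparison with vehicle-treated cells.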

[6] = NCI Yeast Anticancer Drug Screen. Data for the mlh1 rad18 strain (AID 175); conditions: S. cerevisiae mlh1 rad18 strain growth inhibition, stronger effect = higher value; at 50.0 µM unless noted
How it was run: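 Yeast w/ defined DNA-repair lesions; compound exposure; growth vs vehicle controls → % inhibition.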

Measured: growth inhibition

O=C(N1CCN(C(=O)S(=O)(=O)c2ccccc2)CC1)S(=O)(=O)c1ccccc1
inactive: [1] 29.9% | [2] -16.9% | [3] 19.8% | [4] 20.1% | [5] 1.85% | [6] -3.55%

COc1ccc(C)cc1Sc1ccc([N+](=O)[O-])cc1C
inactive: [1] 0.65% | [2] -17.9% | [3] -8.35% | [4] -19.2% | [5] 8.95% | [6] -19.2%

CN(C)c1ccc(-c2nc(-c3cc4c(ccc5ccccc54)oc3=O)cs2)cc1
inactive: [1] 22.1% | [2] 15.6% | [3] -7.55% | [4] 6.4% | [5] -19.8% | [6] -36%

COc1cc(OCc2ccc3oc(=O)c(-c4ccccc4)nc3c2)cc(OC)c1OC
inactive: [1] 16.6% | [2] 1% | [3] 2.2% | [4] 7.75% | [5] 19.2% | [6] 9.25%

CC(=O)OCC1OC(n2c3c(c(-c4cccc5ccccc45)c(C#N)c2=S)CCCC3)C(OC(C)=O)C(OC(C)=O)C1OC(C)=O (stereo not drawn)
inactive: [1] -1.25% | [2] -5.3% | [3] 14% | [4] 6.15% | [5] -5.8% | [6] 12.7%

O=C1c2ccccc2NC(O)c2cccn21 (stereo not drawn)
inactive: [1] 0.3% | [2] 0.2% | [3] -3.75% | [4] -25.9% | [5] 11.4% | [6] -5.45%

N[N+]#COC1C(C(=O)NN)C1C(=O)NN (stereo not drawn)
inactive: [1] -15.9% | [2] -10.4% | [3] -17.5% | [4] 7.75% | [5] 7.05% | [6] -17.9%

O=C1CSC(c2ccc(F)cc2F)N1c1nncs1 (stereo not drawn)
inactive: [1] 13.4% | [2] -3.7% | [3] 22.8% | [4] -35.2% | [5] -23.8% | [6] 24.2%

O=C1c2cccc3cc([N+](=O)[O-])cc(c23)C(=O)N1C(CO)(CO)CO
inactive: [1] 29.9% | [2] 12.6% | [3] 30.1% | [4] 27.5% | [5] 16% | [6] -4.45%

CC1CCC2C(C)C(=O)OC2C2(C)C(=O)C=CC12 (stereo not drawn)
inactive: [1] 11.9% | [2] -12.3% | [3] 13.7% | [4] 22.6% | [5] 2.7% | [6] -27.4%

C[N+](C)(C)CCc1ccc(Cl)cc1
inactive: [1] 10.2% | [2] 7.45% | [3] 9.7% | [4] -3.7% | [5] -0.05% | [6] 21.8%

O=P1(O)c2ccccc2Nc2cc(C(F)(F)F)ccc21
inactive: [1] 24.1% | [2] -8.25% | [3] -9.8% | [4] 8.7% | [5] -9.85% | [6] -49.4%

O=[N+]([O-])c1cc(Cl)ccc1S(=O)(=O)N1CCCc2cc(Cl)ccc21
inactive: [1] 66.2% | [2] 51.8% | [3] 64.8% | [4] 62.1% | [5] 63.6% | [6] 62%

Fc1ccc2c(c1)-c1ccccc1C2
inactive: [1] -0.1% | [2] -14.6% | [3] -2.65% | [4] 4.95% | [5] -0.95% | [6] -19.6%

CCOCc1cccc2ccccc12
inactive: [1] -13.6% | [2] -33.9% | [3] -14.9% | [4] 9% | [5] -6.55% | [6] -23.9%

OCC1COCO1 (stereo not drawn)
inactive: [1] 0.35% | [2] -4.1% | [3] -8.75% | [4] -1.65% | [5] -6.5% | [6] 9.2%

Cc1noc(NS(=O)(=O)c2ccc(Nc3nc(CC(=O)Nc4ccccc4)cs3)cc2)c1C
inactive: [1] 18.4% | [2] -19.1% | [3] 17.2% | [4] 12.7% | [5] -17.1% | [6] 9.2%

CCOC(=O)Cc1ccc2ccccc2c1
inactive: [1] 7.3% | [2] -24.1% | [3] -1.95% | [4] 1.2% | [5] 8.05% | [6] 7.5%

[N-]=[N+]=NC1(N=[N+]=[N-])C(=O)Nc2ccccc2C1=O (stereo not drawn)
inactive: [1] 15.5% | [2] 14.8% | [3] 2.55% | [4] 3.65% | [5] -10.2% | [6] 12.6%

CC(=O)Nc1ccn(C2OC(CO)C(O)C2O)c(=O)n1 (stereo not drawn)
inactive: [1] -3.6% | [2] 26.9% | [3] 0.05% | [4] 31.1% | [5] -11.6% | [6] 8.3%

CC1=CC(=C2C=C(C)C(=O)C(C)=C2)C=C(C)C1=O
inactive: [1] 9.85% | [2] -6.65% | [3] 24.4% | [4] -0.25% | [5] 4.25% | [6] 14.2%

CC(C)(CN1CCCCC1)C(=O)CC(SCCN)c1ccc(Cl)cc1 (stereo not drawn)
inactive: [1] 27.8% | [2] 0.65% | [3] 47.3% | [4] 31.2% | [5] 46.9% | [6] 23.8%

CCOC(=O)C(N)CSC(=O)NC (stereo not drawn)
inactive: [1] 24.9% | [2] -3.4% | [3] 16% | [4] 3.2% | [5] 20.9% | [6] -49.5%

NC(C=O)C(O)C(O)C(O)CO (stereo not drawn)
inactive: [1] -1.75% | [2] -18.2% | [3] 4.95% | [4] -10.2% | [5] -19.5% | [6] -6.9%

CC(C)=C1C2CCC1C(CO)C2CO (stereo not drawn)
inactive: [1] 4.95% | [2] -8.45% | [3] -13.5% | [4] -102% | [5] -2.4% | [6] -15.7%

O=C1CCC(=O)N1CNc1cccc(NCN2C(=O)CCC2=O)c1
inactive: [1] -5.35% | [2] -30.9% | [3] 11.9% | [4] 10.5% | [5] 3.9% | [6] -4.6%

CCc1ccc(NC(=O)c2ccccc2)cc1CC
inactive: [1] -11.3% | [2] -11% | [3] -2.5% | [4] -97.3% | [5] -4.05% | [6] -19.1%

O=C(O)CCC(=O)CCC(=O)O
inactive: [1] 13.7% | [2] -8.85% | [3] 3.6% | [4] 2% | [5] -14.6% | [6] 7.2%

Cc1[nH]c(=S)[nH]c1C
inactive: [1] 4.1% | [2] 9.5% | [3] 12.2% | [4] 10% | [5] 15.7% | [6] 12.6%

O=C(Nc1nncs1)c1cnccn1
inactive: [1] -1.85% | [2] -6.3% | [3] 14.2% | [4] -3.15% | [5] 11.3% | [6] -71.5%

C#CC(O)C1OC(C)(C)OC1C1COC(C)(C)O1 (stereo not drawn)
inactive: [1] 4.15% | [2] 6.5% | [3] 13.2% | [4] -4.4% | [5] -3.6% | [6] -5.65%

O=C(O)c1cccc(C(=O)O)c1-c1c(C(=O)O)cccc1C(=O)O
inactive: [1] -5.2% | [2] 17.8% | [3] 7.7% | [4] -80.5% | [5] 7.45% | [6] 4.05%

C=CC(=O)Nc1ccccc1
inactive: [1] 16.4% | [2] -8.05% | [3] 8.25% | [4] -8.35% | [5] -10% | [6] 5.55%

N/C1=C/C(=O)NC(=O)c2c(c3ccccc3oc2=O)C1
inactive: [1] -5.7% | [2] 0.9% | [3] 8.5% | [4] 5% | [5] 7.3% | [6] -29.6%

COc1ccc(C2c3cc(OC)c(OC)cc3C(Cc3ccc([N+](=O)[O-])cc3)C2c2ccc([N+](=O)[O-])cc2)cc1OC (stereo not drawn)
inactive: [1] 10.7% | [2] 19.8% | [3] -4.15% | [4] 16.1% | [5] 23.2% | [6] 6.55%

N#CC(C(=O)/C(=N/Nc1nc(=S)[nH]n1N)C(C#N)c1ccccc1)c1ccccc1 (stereo not drawn)
inactive: [1] -23.8% | [2] -1.45% | [3] -30.8% | [4] 14.8% | [5] -19.1% | [6] -10.2%

COc1ccc2nc(C(=O)c3ccccc3)c(C)cc2c1
inactive: [1] 8.4% | [2] -28.5% | [3] -10.7% | [4] 1.8% | [5] -10.9% | [6] -13.2%

O=c1ccn(C2OC(COC3CCCCO3)C(OC3CCCCO3)C2OC2CCCCO2)c(=O)n1-c1ccccc1 (stereo not drawn)
inactive: [1] 39.7% | [2] -4.8% | [3] 10.1% | [4] -1.4% | [5] -2.65% | [6] 5.25%
